Shown are actives, neighbours in structure and some others; about 11% of the full set was active somewhere.
Pf growth 96h – P. falciparum growth inhibition at 96 hours | AID 504834 | P. falciparum luciferase reporter growth, 96 h | 6.9% of 320,000 active | Potency, µM (highest dose often 28.7 µM), actives largely listed as inhibitors
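Infected RBCs, 2% Hct / 0.05% parasitemia final; luciferase-reporter P. falciparum; cpd 96 h, 37 C, 5% CO2; luciferase detection reagent; luminescence.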
HCV inh – HCV inhibition. Huh7.5.1 HCVcc-Cre infection, luciferase reporter, 44 h. Potency, µM (titrated, usually from 41.8 µM), actives largely listed as inhibitors. 3.4% of 340,000 active. AID 651820
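Antiviral activity was scored by luciferase reporter output from cells infected with HCVcc-Cre (~0.5 moi) in presence of compound, 44 h infection period, cells seeded 1,000/well 4 h prior.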
VACV Venus inh – vaccinia inhibition (Venus reporter). Vaccinia virus Venus reporter expression, fluorescence. Potency, µM (series often up to 36.5 µM), hits mostly inhibitors. 0.46% of 330,000 active; calls by dose curve; tested in A549 cells; note: nearly all actives have a fitted effect of over 30% in size
Vaccinia mCherry – inhibitors of vaccinia virus infection (mCherry reporter signal) | Vaccinia virus mCherry reporter infection, fluorescence | Potency, µM (series often up to 36.5 µM), actives largely listed as inhibitors | 0.63% of 310,000 active; calls by dose curve; tested in A549 cells; note: nearly all actives have a fitted effect of over 35% in size
Pf growth 48h – P. falciparum growth inhibition at 48 hours (one generation); 5.9% of 310,000 active; Potency, µM (top dose mostly 28.7 µM), usual class: inhibitors; P. falciparum luciferase growth in erythrocytes, 48 h; AID 504832
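Luciferase-expressing P. falciparum in infected erythrocytes (2% hematocrit, 0.1% parasitemia final) in RPMI 1640/0.5% Albumax were exposed to compound for 48 hours at 37 C, 5% CO2; growth read as luminescence.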
NS1 function inh – inhibitors of influenza NS1 protein function. Potency, µM (highest dose often 46.1 µM). 0.4% of 270,000 active. AID 2326; calls by dose curve; note: actives are rising curves; nearly all actives have a fitted effect of over 50% in size
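Recovery from NS1-induced slow growth read by OD600 in budding yeast switched to galactose assay medium (pH 6.0, -URA) at 1:100 dilution. Compound 23 nl per well; the matching strain lacking NS1 serves as control.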
Hits are given with their value; . = inactive; ? = inconclusive; / = not tested or not shown; [ ] = remark or other dose. Unless noted, calls come from the whole dose curve; as a rule, active = well fitted inhibition curve with a large enough effect; inconclusive = small, poorly fitted or top-dose-only effect, or another doubt; inactive = no such curve, though single readings can be large or run the other way.

SMILES	Pf growth 96h	HCV inh	VACV Venus inh	Vaccinia mCherry	Pf growth 48h	NS1 function inh
C=CCn1c(SCC(=O)c2cc(C)n(C(C)COC)c2C)nc2sc(C)c(C)c2c1=O (stereo not given)	.	10µM	/	/	.	.
CCc1ccc(NC(=O)CCn2c(=O)c3cccn3c3ccccc32)cc1	.	11µM	.	.	?	.
Cn1cc(CNCCN2CCCCC2=O)c(-c2cccc(Cl)c2)n1	.	.	.	.	.	.
O=C(NCc1ccccc1)c1ccc2c(=O)n(CCCN3CCCC3=O)c(=S)[nH]c2c1	?	?	/	/	/	.
CCN(CC)CCCNC(=O)CNC(=O)c1nn(-c2ccc(OC)cc2)c(=O)c2ccccc12	9.3µM	.	.	.	.	/
O=C1N(c2ccccc2C(F)(F)F)O[C@]1(c1ccccc1)C1CCCCC1	1µM	.	?	.	?	/
CCOC(=O)c1c(-c2ccccc2)oc2ccc(OCc3ccc(C)cc3)cc12	/	/	.	.	/	/
O=C(COC(=O)c1ccc(F)cc1F)NCCC1=CCCCC1	.	.	.	.	.	/
Cc1ccc(NC(=O)c2cccc3c2C(=O)N(C2CCCCC2)C3)c(Cl)c1	4.7µM	?	.	.	?	.
CC1Cc2ccccc2N1C(=O)Cc1cccs1 (stereo not given)	.	.	/	/	.	.
C=CC#CC[N+]1(CC#Cc2ccccc2)CCOCC1	4.1µM	.	.	.	5.9µM	.
CCC(C)C1(CC)C(=O)NC(=O)N=C1N (stereo not given)	.	.	/	/	.	.
CCCCCCCCCn1ccc(=N)cc1	?	0.04µM	?	.	0.17µM	.
COc1ccccc1NC(=O)Nc1ccc(-n2ccc(C(F)(F)F)n2)cc1	?	5.62µM	.	.	?	.
c1ccc(C2c3ccccc3-n3nncc3CN2CC2CCCCC2)cc1 (stereo not given)	/	.[8.37 µM]	.	?	/	/
NC(=O)c1cccc2cc3ccccc3cc12	?	11µM	.	.	.	.
COc1ccc(/C=C/C(=O)c2c(O)ccc3c(C)cc(=O)oc23)cc1	.	?	/	/	10µM	.
COc1ccc2cc(C(=O)C3CCCN(C(=O)c4cccnc4)C3)ccc2c1 (stereo not given)	11.7µM	?	.	.	.	.
COc1ccc(NC(=O)C2CC(=O)N(C)C(=Nc3ccc4c(c3)OCO4)S2)cc1 (stereo not given)	?	.	.	.	10µM	.
CCN(c1ccccc1)S(=O)(=O)c1ccc(NN)nc1	?	?	/	/	13.1µM	/
CCN(CC)CCNC(=O)CCN1N=C(c2ccccc2)CCC1=O	?	.	/	/	.	.
CCCCCCN1CC(O)=C(c2ccccc2)C1=N	/	.	.	/	.	.
C(#Cc1ccccc1)C[N+]1(CC#Cc2ccccc2)CCCC1	?	.	.	.	2.3µM	.
O=C(NCCCn1ccnc1)c1ccc2ccccc2c1	12µM	.	/	/	.	.
COC(=O)c1[nH]c2cccc(OC)c2c1NC(=O)CCN1CCN(c2ccccc2OC)CC1	.	.	/	/	?	.
SMILES	Pf growth 96h	HCV inh	VACV Venus inh	Vaccinia mCherry	Pf growth 48h	NS1 function inh
CCCCOCCCn1c(N)c(C(=O)OC(C)COC)c2nc3ccccc3nc21 (stereo not given)	?	?	.	?	4.65µM	.
CC(C)Cn1c(N)c(C(=O)NCCN2CCOCC2)c2nc3ccccc3nc21	.	.	?	?	3.7µM	.
COc1ccc(NC(=O)CN2CCC3(O)CCCCC3C2c2cc(OC)ccc2OC)cc1 (stereo not given)	?	.	.	/	?	.
CC(=O)NC12CC3CC(C1)CC(C(=O)Nc1nc4ccc(F)cc4s1)(C3)C2	.	?	.	.	.	.
O=C1NC2C(O)C(O)C(O)C(O)C2c2cc3c(c(O)c21)OCO3 (stereo not given)	/	?	0.28µM	2.2µM	/	/
O=C(CCn1c2c(c3ccccc31)CCCC2)NNC(=O)c1ccccc1Cl	.	?	.	.	.	.
Cc1nc(-c2ccccc2)sc1-c1nc(-c2ccncc2)ncc1S(=O)(=O)c1ccccc1	1.65µM	?	.	.	?	.
Cc1cccc(C)c1NC(=S)/N=C/N(C)C	.	.	.	.	.	.
CCN(CC)CCNC(=O)CNC(=O)c1nn(-c2ccc(OC)cc2)c(=O)c2ccccc12	?	.	/	/	/	.
Cc1cccc(-n2c(N)c(C(=O)NCCN3CCOCC3)c3nc4ccccc4nc32)c1	9.28µM	?	.	/	/	.
C=CCn1c(C)cc(C(=O)CSc2nc3ccccc3[nH]2)c1C	.	6.3µM	/	/	.	.
O=C(/C=C/c1ccc(S(=O)(=O)N2CCOCC2)cc1)Nc1cc(F)ccc1F	/	?	.	.	/	/
O=[N+]([O-])c1ccc(N=Nc2c(Cl)cc(O)cc2Cl)cc1	?	5µM	?	?	?	.
COc1cccc(-c2nc3ccc(C(=O)N4CCCC(O)C4)cc3o2)c1 (stereo not given)	10.4µM	.	.	.	.	.
CCOCN(C(=O)Cn1c(CO)nc2ccccc21)c1c(C)cccc1CC	10.4µM	.	/	/	.	.
O=C(C1CCCCC1)N1C[C@@H](n2cc(-c3ccc(F)cc3)nn2)[C@H](O)C[C@@H]1c1ccc(Cl)cc1	/	/	?	.	/	/
Cc1cc2nc(-c3ccc(OCc4ccccc4Cl)cc3)cc(C(F)(F)F)n2n1	/	/	.	.	/	/
Cc1nc2ccccc2n1/N=C/c1ccc([N+](=O)[O-])s1	4.1µM	4.5µM	.	.	4.1µM	.
O=C(COC(=O)CCCc1nc2ccccc2s1)Nc1ncc(Cl)cc1Cl	.	.	.	.	.	.
CCn1c(SCc2ccccc2)nnc1-c1cccs1	?	.	/	/	9.3µM	.
CCN(CC(=O)Nc1c(C(=O)OC)[nH]c2ccccc12)c1ccc2c(c1)OCO2	?	?	/	/	10µM	.
CCC(=O)C1CCCN(C(=O)c2ccc3nc(-c4cccc(OC)c4)oc3c2)C1 (stereo not given)	?	?	/	/	.	.
Cc1ccc(S(=O)(=O)N2Cc3cnnn3-c3ccccc3C2C#N)cc1 (stereo not given)	/	.[8.37 µM]	.	.	/	/
Cc1ccc2c(CN3CCN(S(=O)(=O)c4ccc5c(c4)OCCO5)CC3)cc(=O)oc2c1C	?	13µM	.	.	9.3µM	.
CC(=O)NNc1ncnc2c1cnn2-c1ccc(C)c(Cl)c1	8.3µM	?	.	.	.	/
SMILES	Pf growth 96h	HCV inh	VACV Venus inh	Vaccinia mCherry	Pf growth 48h	NS1 function inh
Cc1nc(NC2=NCN(CCCN3CCOCC3)CN2)nc2c(C)cccc12	.	7.08µM	.	.	2.33µM	.
COCCn1c(CN2CCN(c3ccccc3)CC2)nc2c1c(=O)n(C)c(=O)n2C	/	?	/	/	/	.
CCOC(=O)C1CCN(C(=O)Cn2nc(C)n3c(cc4sccc43)c2=O)CC1	/	/	.	.	/	/
O=C(Cc1coc2ccc3ccccc3c12)Nc1nnc(C2CC2)s1	?	?	.	12.6µM	.	.
COc1cc(C(=O)NCCCN2CCCC2=O)ccc1OCc1ccc(Cl)cc1Cl	?	?	.	.	10µM	/
CCOC(=O)/C=c1\s/c(=C(\C#N)C(=O)NC)n(-c2ccccc2)c1=O	.	.	.	.	.	.

Source: PubChem BioAssay
